Measured values published in PubChem BioAssay AID1851 (National Center for Advancing Translational Sciences (NCATS), 2009).
The campaign covered roughly 16,000 compounds. About 4,000 (25%) were called active. Inconclusive results (about 26%) are left out. Not all results are given here. Unmarked numbers belong to inactive results. The call rests on the fitted dose curve; in most records, active means well fitted curve in the direction sought with a large enough effect; inconclusive means small, poorly fitted or top-dose-only effect, or effect the other way; inactive means no such curve, though single readings can be large or run the other way.

biological target: Cytochrome P450 2C9 (Homo sapiens) (UniProt P11712); experiment: Cytochrome panel assay with activity outcomes; details: recombinant CYP, pro-luciferin dealkylation, luminescence, p450-cyp2c9; series mostly up to 57.1 µM
Sequence (P11712 whole entry, looked up): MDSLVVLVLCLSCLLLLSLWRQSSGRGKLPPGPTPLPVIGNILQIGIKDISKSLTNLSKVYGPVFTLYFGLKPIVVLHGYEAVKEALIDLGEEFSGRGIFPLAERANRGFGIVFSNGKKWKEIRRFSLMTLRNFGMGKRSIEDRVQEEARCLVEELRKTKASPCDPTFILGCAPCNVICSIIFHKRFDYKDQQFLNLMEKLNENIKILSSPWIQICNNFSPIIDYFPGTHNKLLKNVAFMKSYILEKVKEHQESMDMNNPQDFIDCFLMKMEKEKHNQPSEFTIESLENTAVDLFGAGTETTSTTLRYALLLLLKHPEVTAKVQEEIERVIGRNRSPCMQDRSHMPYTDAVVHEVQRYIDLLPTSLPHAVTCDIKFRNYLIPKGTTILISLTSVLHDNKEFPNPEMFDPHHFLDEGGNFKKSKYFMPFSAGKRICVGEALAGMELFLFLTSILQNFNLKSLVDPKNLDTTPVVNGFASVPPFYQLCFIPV
On the % scale 0 is the no-effect control and ±100 the full control effect.

Structure (SMILES) | AC50 | activity, negative = inhibition
CC(=O)NNC(=O)C(O)(c1ccccc1)c1ccccc1 | inactive | 
Cc1cc(/C=N/n2cnnc2)c(C)n1-c1ccc(OCc2ccccc2F)cc1 | 4.47 µM (active) | 
COc1ccc(CN(CCC#N)C(=S)NC(=O)c2ccccc2)cc1 | 0.631 µM (active) | 
COc1ccc2c3c(ccc2c1)N[C@H](C(=O)O)CC3 |  | -0.255% [at 11.4 µM]
CCOc1cccc2cc(C(N)=O)c(=NCc3ccccc3)oc12 | inactive | 
COC(=O)c1cc(=O)n(C2CC2)c(=NC2CC2)s1 | inactive | 
O=C(c1cccc(F)c1)N1CCC2(CCCN(c3ncccn3)C2)CC1 | 15.8 µM (active) | 
Oc1ccccc1CNn1cnnc1 | inactive | 
COc1ccc(CC(=O)NC(=S)Nc2ccc(S(=O)(=O)NC(C)(C)C)cc2)cc1 | 8.91 µM (active) | 
CC(=O)O[C@H]1C2=CO[C@H](C)[C@H]3[C@H]4C5=C([C@H](O)[C@H]6O[C@@H]6C5=O)[C@H](O[C@H]4C)[C@@]23C(=O)[C@H]2O[C@@H]21 |  | 19.9% [at 11.4 µM]
CC1(C)CC(=O)C/C(=N/NC(=O)CCCOc2ccc(Cl)cc2Cl)C1 | inactive | 
CC(C)=CCC/C(C)=C/CO/N=C1/C[C@@H](O)[C@@H](O)[C@@H]2[C@@H]3C(=O)N(Cc4ccccc4)C(=O)[C@H]3CC[C@@H]12 |  | 24.4% [at 11.4 µM]
c1ccc(CSc2nnc3c4ccccc4c4ccccc4c3n2)cc1 |  | -1.66% [at 11.4 µM]
c1csc(CNc2nc(-c3ccoc3)nc3ccccc23)c1 |  | -11.2% [at 2.29 µM]
c1ccc(CN(CC2=NCCN2)c2ccccc2)cc1 | inactive | 
COc1ccc2cc(CCC(C)=O)ccc2c1 | inactive | 
CCOC(=O)C1C(=O)C=C(c2ccc(C)cc2)CC1c1ccco1 (stereo unspecified) | 3.16 µM (active) | 
Fc1ccc(C2CC(c3ccco3)=NN2c2ccccc2)cc1 (stereo unspecified) | 1.41 µM (active) | 
COc1cc(/C=C2/C(=N)N3C=CSC3=NC2=O)ccc1OCCCOc1ccccc1C | 0.708 µM (active) | 
CN1CCN(c2ncc3ncc(=O)n(CCC#N)c3n2)CC1 | inactive | 
O=C(c1ccccc1)[C@@H]1O[C@H]1c1ccc(-c2ccccc2)cc1 | 12.6 µM (active) | 
c1ccc([C@@H]2CN3CCSC3=N2)cc1 | inactive | 
CCc1nnc2sc(-c3ccc(NC(=O)c4ccco4)cc3)nn12 | inactive | 
Cn1cccc1C(=O)N1CCC2(CCCN(Cc3ccncc3)C2)CC1 | 1.58 µM (active) | 

Structure (SMILES) | AC50 | activity, negative = inhibition
Cc1cnn(CCC(=O)NNC(=S)Nc2ccc(F)cc2)c1 | inactive | 
CCCC(=O)N1c2ccccc2C(N(C(C)=O)c2ccccc2)CC1C (stereo unspecified) | 3.98 µM (active) | 
O=C(O)c1cc2ccccc2c(S(=O)(=O)O)c1O |  | 10.7% [at 11.4 µM]
Nc1nc(-c2ccc3ccccc3c2)cc(-c2cc(-c3ccc4ccccc4c3)nc(N)n2)n1 |  | 8.18% [at 11.4 µM]
O=C(NCCc1ccc(Cl)cc1)c1ncn[nH]1 | inactive | 
Cc1ccc(NCC(=O)N/N=C\c2ccc([N+](=O)[O-])o2)cc1 | inactive | 
CCCn1nnnc1-c1cc(Cl)cc(Cl)c1 | inactive | 
CC(C)N=c1scc(-c2ccco2)n1/N=C/c1ccc(O)c(O)c1 | 11.2 µM (active) | 
CN(c1ccc(C(=O)NC2CC3CCC2C3)cc1)S(C)(=O)=O (stereo unspecified) | inactive | 
CCCOc1ccc(C(=O)NC(=S)Nc2nc3ccc(C)cc3s2)cc1 | inactive | 
O=c1cnc2cnc(Oc3ccccc3)nc2n1C1CC1 | inactive | 
COc1cccc(NC(=O)COC(=O)c2c3c(nc4ccccc24)CCC(C)C3)c1 (stereo unspecified) | 11.2 µM (active) | 
COCCNC(=O)CSc1nc2ccc(N3CCOCC3)cc2c(=O)n1Cc1ccc(OC)cc1 | 5.62 µM (active) | 
O=C1C(=O)c2ccccc2C(O)=C1C1CCC(c2ccc(Cl)cc2)CC1 (stereo unspecified) | 2 µM (active) | 
COC(=O)N1CCC2(CCCN(c3ccc(-c4ccccc4)cc3)C2)CC1 | 15.8 µM (active) | 
COCC(=O)N1CCC2(CC1)CN(C(=O)Nc1cccc(F)c1)C2 | inactive | 
O=C(c1cc(Cl)c(=O)n(Cc2ccc(Cl)cc2)c1)N1CCOCC1 | inactive | 
CN=C1N[C@H](c2ccccc2)N(c2ccccc2)S1 | inactive | 
Cc1cccc(C)c1-n1c(SCC(=O)NCc2ccco2)nc2ccccc2c1=O | 14.1 µM (active) | 
Cc1ccc(NC(=O)CCN2C(=O)c3ccncc3C2=O)cc1 | 14.1 µM (active) | 
CCCCCOC(=O)c1c(N)n(CCOC)c2nc3ccccc3nc12 | 5.01 µM (active) | 
O=C(N/N=C/c1ccncc1)c1cc([N+](=O)[O-])cc([N+](=O)[O-])c1O | 0.0631 µM (active) | 
Cc1noc(C)c1-c1cc(Nc2ccc(F)cc2)ncn1 |  | -1.17% [at 2.29 µM]
CCCc1nn(-c2ccccc2)c2c1C(c1cccs1)C(C#N)=C(N)O2 (stereo unspecified) | 4.47 µM (active) | 

Structure (SMILES) | AC50 | activity, negative = inhibition
COC(=O)c1cc2c(ccn2-c2ccc(F)cc2)n1CC(C)C | 10 µM (active) | 
COc1cc2c3c(c1OC)C1(C=CC(=O)C=C1)CC3N(C(=O)c1ccccc1)CC2 (stereo unspecified) | 3.16 µM (active) | 
Cc1cccc(NC(=O)Cn2cccc2)c1 | inactive | 
CN1Cc2c(N)cccc2[C@H](c2ccccc2)C1 | inactive | 
CCCCN1CCCC[C@H]1C(=O)Nc1c(C)cccc1C | inactive | 
CCOc1cc(CNCCO)c(Cl)cc1OCC(=O)NCCc1ccccc1 | inactive | 
NC(=O)NC(=O)Nc1ccccc1Cl | inactive | 
COC(=O)C1=C(CSc2nncn2C)NC(=O)NC1c1ccc(F)cc1 (stereo unspecified) | inactive | 
O=C(c1cnccn1)N1CCC2(CCCN(C(c3ccccc3)c3ccccc3)C2)CC1 | 12.6 µM (active) | 
CS(=O)(=O)Nc1ccc(S(=O)(=O)N2CCOCC2)cc1 | inactive | 
CC(=O)NCCNc1ncnc2ccc(-c3cccc(NS(C)(=O)=O)c3)cc12 |  | -12.9% [at 2.29 µM]
O=c1ccc(Oc2nc(N3CCOCC3)nc(N3CCOCC3)n2)n[nH]1 | inactive | 
O=C(c1ccco1)N1CCC2(CCN(Cc3ccccc3)CC2)CC1 | inactive | 
CN(C)CCCO[C@H]1[C@@H]2OC(C)(C)O[C@@H]2O[C@@H]1[C@H](O)CO | inactive | 
C[C@@]12C(=O)OC(=O)[C@@]1(C)[C@@H]1CC[C@@H]2O1 | inactive | 
COc1cccc(/C=N/NC(=O)c2cc(-c3cccn3C)n[nH]2)c1 | inactive | 
COc1ccccc1CCn1c(=O)c(-c2cn(C)c3ccccc23)nc2cncnc21 | 0.316 µM (active) | 
COC(=O)[C@@H]1C[C@H]1[C@@H](NC(=O)c1cc(C)nn1C)c1ccccc1 | inactive | 
O[C@H](CN1CCN(c2cccc(Cl)c2)CC1)C(c1ccccc1)c1ccccc1 | inactive | 
CCOC(=O)C1CCCN(C(=O)CCCOc2cc(=O)n(C)c3ccccc23)C1 (stereo unspecified) | inactive | 
CC(=O)c1c(C)nc(-c2ccccc2)n1O | inactive | 
c1ccc2c(-n3ccnc3)nc(-c3ccoc3)nc2c1 |  | -6.66% [at 2.29 µM]
N#Cc1cccc(-c2nc(NCc3cccs3)c3ccccc3n2)c1 |  | -13.5% [at 2.29 µM]
CCCOc1ccc(Cn2c(C)nc([N+](=O)[O-])c2SCC(O)COC)cc1[N+](=O)[O-] (stereo unspecified) | 11.2 µM (active) | 

Structure (SMILES) | AC50 | activity, negative = inhibition
CC(C)(C)NC(=O)CSC(=Nc1ccc(F)cc1)NC#N | 12.6 µM (active) | 
CO[C@H]1COC(=O)[C@H](C)COC(=O)[C@@H](Cc2ccccc2)NC(=O)C/C=C\[C@H]1C |  | -8.74% [at 11.4 µM]
COc1ccc(N2C(=O)CC(S/C(N)=N/N=C(\C)c3cccs3)C2=O)cc1 (stereo unspecified) | 3.98 µM (active) | 
Cc1ccc(-c2cc(C(F)F)n3ncc(C(=O)Nc4c(C)nn(Cc5c(Cl)cccc5Cl)c4C)c3n2)cc1 | 1 µM (active) | 
COC(=O)C(NC(=O)c1ccc(Cl)cc1)(Nc1nc(C)cs1)C(F)(F)F (stereo unspecified) | 8.91 µM (active) | 
CC[C@H](C)[C@@H]1O[C@]2(CC[C@@H]1C)C[C@H]1C[C@H](CC=C(C)[C@@H](O[C@H]3C[C@H](OC)[C@H](O[C@H]4C[C@H](OC)[C@H](O)[C@H](C)O4)[C@H](C)O3)[C@@H](C)C=CC=C3CO[C@@H]4[C@@H](O)C(C)=C[C@H](C(=O)O1)[C@@]34O)O2 | inactive | 
N[C@H](C(=O)N[C@@H]1C(=O)N2C(C(=O)O)=C(Cl)CS[C@@H]12)c1ccccc1 | inactive | 
Cc1ccc2nc(Nc3ccccc3O)nc(-c3ccccc3)c2c1 | 8.91 µM (active) | 
Cc1c(/C=C2\SC(=O)N(CC(=O)Nc3ccc4c(c3)OCO4)C2=O)c2ccccc2n1C | inactive | 
COc1ccccc1NC(=O)c1nc[nH]c1C(=O)Nc1ccccc1OC | inactive | 
O=c1c(CCc2ccccc2)nc2cncnc2n1Cc1ccc(F)cc1 | 7.94 µM (active) | 
COc1ccc(/C=C2\N=C(SC)N(C)C2=O)cc1 | 25.1 µM (active) | 
CC(N)=O | inactive | 
N=C(N)SCCSC(=N)N |  | -1.93% [at 11.4 µM]
CC(C)Cn1cnc2c(SCc3ccccn3)nc(N)nc21 |  | 0.334% [at 11.4 µM]
CCCCC(=O)NCCc1c(Cc2ccccc2)[nH]c2ccccc12 | inactive | 
O=C(c1ccccc1)c1c[nH]c(C(=O)NCc2cccnc2)c1 | 11.2 µM (active) | 
O=C(NCCC1=CCCCC1)C1CCCN(c2nc3ccccc3o2)C1 (stereo unspecified) | 3.55 µM (active) | 
CN1CCN(c2nc3cc(C(F)(F)F)ccc3n3cccc23)CC1 | inactive | 
N#CCSc1ncnc2c1cnn2CCO | inactive | 
COc1cc(C)ccc1OCCOc1cc(C)ccc1Cl | 0.794 µM (active) | 
O=C(Nc1cnn(Cc2ccc(Cl)cc2Cl)c1)c1cc(-c2cccs2)on1 | 8.91 µM (active) | 
O=C(c1cc(Br)ccc1O)c1cc(Br)ccc1O | 0.1 µM (active) | 
O=c1c2ccccc2nc2n1CCC2 | inactive | 
